ClpP mod = qHTS Assay for Activators of ClpP. 340,000 tested, 1.9% active. AID 651965, 2013. purified B. subtilis ClpP, FRET peptide cleavage, 20 min. Potency, µM (series often up to 57.5 µM), inactives show at the highest dose activity change, negative = active. ATP-dependent Clp protease proteolytic subunit (Bacillus subtilis (strain 168)), P80244; active = well fitted falling curve with a large enough effect; inconclusive = small, poorly fitted or top-dose-only effect; inactive = no such curve, though single readings can be large or run the other way; note: potency is the fitted concentration of half-maximal effect; the source files actives as falling curves though it sought activators and does not explain the sign; nearly all actives have a fitted effect of over 65% in size
Target sequence (P80244 whole entry, looked up): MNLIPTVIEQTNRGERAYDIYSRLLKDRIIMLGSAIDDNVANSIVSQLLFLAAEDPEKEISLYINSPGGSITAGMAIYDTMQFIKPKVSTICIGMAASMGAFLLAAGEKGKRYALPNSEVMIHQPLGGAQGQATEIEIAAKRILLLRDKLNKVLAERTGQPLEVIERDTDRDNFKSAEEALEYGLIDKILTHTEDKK
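Purified B. subtilis ClpP, 10 microg/mL final in Tris/HCl pH8 with KCl, BSA, glycerol and Tween-20, cleaved an Abz/nitrotyrosine-quenched decapeptide. Fluorescence (ex 320, em 430) was read at 0 and 20 min at room temperature. Delta was normalized to 5.8 microM ADEP and DMSO/no-enzyme controls.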
gsp antag = antagonists of gsp mutant (McCune-Albright syndrome) | gsp-mutant cells, cAMP HTRF, 30 min | Potency, µM (top dose mostly 76.9 µM), without a hit: top-dose activity change, negative = inhibition, hits mostly inhibitors | 340,000 tested, 0.4% active | AID 624288; calls by dose curve; cell line not stated here;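 note: intracellular cAMP measured with PDE inhibitor Ro 20-1724 present during compound exposure; potency is the fitted concentration of half-maximal effect; % is set by controls: 0 for no effect and ±100 for the full control effect; nearly all actives have a fitted effect of over 65% in size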
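Cells in G418 medium, seeded 16-24 h, 37C; buffer exchange to DPBS + 1 mM CaCl2, 0.5 mM MgCl2, 0.05% BSA; cpds in DMSO + […] (300 uM stock), 30 min 37C; HTRF cAMP detection.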
gsp ag = agonists of gsp mutant (McCune-Albright syndrome). Potency, µM (series often up to 76.9 µM), for inactives: at the highest dose activation (cAMP increase), usual class: activators. AID 624287. gsp mutant cells, cAMP HTRF, 30 min. 340,000 tested, 0.13% active; active = well fitted activation curve with a large enough effect; inconclusive = small, poorly fitted or top-dose-only effect, or another doubt; inactive = no such curve, though single readings can be large or run the other way; cell line not stated here;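 note: phosphodiesterase inhibitor Ro 20-1724 added with compounds to block cAMP breakdown; potency is the fitted concentration of half-maximal effect; nearly all actives have a fitted effect of over 60% in size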
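Cells in DMEM/10% FBS with G418 were pretreated with compounds in DMSO plus […] (300 uM stock) for 30 min at 37C. cAMP was measured by HTRF (cAMP-d2 plus anti-cAMP antibody-K) after 30 min at room temperature.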
RXFP1 ag = activates the human relaxin receptor RXFP1; Q9HBX9; 370,000 tested, 0.3% active; AID 2676; HEK293T-RXFP1 cAMP TR-FRET, 30 min; response scale: percent of porcine relaxin response, buffer zero; Potency, µM (titrated, usually from 57.5 µM), for the others: top-dose activation, hits mostly activators; active = well fitted activation curve with a large enough effect; inconclusive = small, poorly fitted or top-dose-only effect; note: potency is the fitted concentration of half-maximal effect; % is set by controls: 0 for no effect and ±100 for the full control effect; nearly all actives have a fitted effect of over 60% in size
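HEK293T cells stably expressing RXFP1 were pretreated with the PDE4 inhibitor Ro 20174, exposed to compounds for 30 min at 37C, lysed, and cAMP was read by TR-FRET. Data normalized to buffer (basal) and 29 nM porcine relaxin (100%).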
pAkt inh = inhibitors of Akt phosphorylation; Neuro2A IGF-stimulated pAkt S473 HTRF, 20 min; hits give low values; activity change, % for hits at 50 µM; 360,000 tested, 0.32% active; AID 651550; in the data active = activity change below about -80%; inconclusive = mostly about -51% to -80%; note: % is set by controls: 0 for no effect and ±100 for the full control effect
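Neuro2A cells (4,500/well, DMEM with 0.5% FBS) were treated with compound at a single 50 µM final concentration, stimulated with 6 nM IGF for 20 min at 37 °C, and lysed. Phospho-Akt Ser473 was read by HTRF as 665/615 ratio ×10^4.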
RXFP1 antagonist = RXFP1 (human) relaxin receptor antagonism. Q9HBX9. HEK293-RXFP1, relaxin-stimulated cAMP HTRF, 30 min; hits give low values. activity change, negative = inhibition, % at 57.5 µM. 350,000 tested, 0.59% active;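 active = activity change of -60% or lower, but not beyond a set lower limit; inconclusive = change between -60% and -40%, or beyond the set limit; inactive = change above -40%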; note: % is set by controls: 0 for no effect and ±100 for the full control effect
Numbers without * were called inactive; i = inactive; ? = inconclusive; . = no result given; [ ] = remark or other dose. This is a sample that favours compounds with a hit; in the whole collection about 2.7% have one here.

SMILES	ClpP mod	gsp antag	gsp ag	RXFP1 ag	pAkt inh	RXFP1 antagonist
CNC(=O)c1c(NC(=O)c2cc(=O)c3ccccc3o2)sc2c1CCC2	-0.8%	.	.	3.3%	.	.
CCOC(=O)Cc1c(C)nc2c(-c3cccc(Br)c3)c[nH]n2c1=O	14.1µM*	?	6.3%	0.8%	i	-19.4
Nc1cccc(S(=O)(=O)N2CCOCC2)c1	-0.3%	.	.	.	.	.
COc1ccc2c(c1)sc1ncc(C(=O)NCc3ccccc3F)c(=O)n12	11.2µM*	.	.	2.9%	.	-5.5
CCc1ccc(-n2nc(CO)c(C(=O)NCc3ccccc3OC)n2)cc1	-3.7%	.	.	1.2%	.	-11.2
CC(=O)c1cc2c(=O)c3cc(C)ccc3oc2nc1C	-22.3%	2.7%	-36.5%	4.0%	i	-3.0
Cc1ccc(-c2noc(CCC(=O)N(C)c3ccccc3F)n2)cc1	-1.2%	.	.	-3.5%	.	-0.5
CC(C)c1ccc(C2NC(C(=O)O)CS2)cc1 (configuration not stated)	1.6%	17.4%	?	0.1%	-104.5%*	-15.5
COc1ccccc1-c1coc2c(CN3CCN(C)CC3)c(O)ccc2c1=O	7.94µM*	23.4%	10.5%	3.7%	i	-0.7
O=C(C1CCCN(Cc2ccccc2[N+](=O)[O-])C1)N1CCCC1 (configuration not stated)	28.2µM*	-3.0%	0.1%[15.4 µM]	1.6%	i	0.4
CC1=C(C(=O)Nc2cc(C(=O)NCc3ccccc3)ccc2C)SCCO1	-3.3%	.	-15.3%	.	i	-3.0
O=C(Cc1ccccc1)NCCCNC(=O)Cc1ccccc1	28.2µM*	4.0%	-25.7%	.	i	0.1
COc1cc(N)c(Cl)cc1C(=O)OCC(=O)Nc1cccnc1Cl	28.2µM*	14.9%	-7.6%	1.7%	i	-6.7
COc1ccc(C(=O)Oc2coc(CSc3nnc(NC(=O)c4cccs4)s3)cc2=O)cc1	28.2µM*	-7.8%	6.9%	0.7%	i	-10.7
CN1CCc2c(OCC(=O)N3N=C(c4cccs4)CC3c3ccc(F)cc3)cccc2C1=O (configuration not stated)	?	-18.6%	-21.1%	3.0%	i	6.1
CCc1ccc(/C=C/C(=O)c2ccc(N3CCOCC3)cc2)cc1	0.7%	-14.8%	-4.0%[15.4 µM]	-2.7%	i	-92.1*
COc1cccc(NC(=O)c2c(C)nn(-c3ccccc3)c2Cl)c1	0.7%	-17.0%	-0.4%	3.8%	i	-6.3
COc1cc(Nc2nc(SCc3ccccc3Cl)nc3ccccc23)cc(OC)c1	28.2µM*	.	.	0.2%	.	-25.3
Cn1c(O)c(N=NC(=O)Cc2c[nH]c3ccccc23)c2ccccc21	3.16µM*	?	1.9%	.	i	-1.8
Cc1ccc(CCNC(=O)c2ccc3c(c2)c(C)c(C)n3Cc2ccccc2)cc1	22.4µM*	.	.	-0.4%	.	0.4
CCCCOc1cccc(NC(=O)CSc2nnc(C)s2)c1	-1.9%	.	.	-2.4%	.	-15.3
COc1ccc([C@H]2CC(=O)C=C(c3c(C)cc(C)cc3C)C2)cc1	1.7%	-0.9%	.	0.3%	i	.
COC(=O)c1c(NC(=O)CN2CCC3(O)CCCCC3C2c2ccc(F)cc2)sc(C)c1C (configuration not stated)	-19.9%	-14.8%	-0.9%	1.4%	i	-11.6
O=C(Nc1nc2ccccc2[nH]1)C12CC3CC(CC(C3)C1)C2	-2.8%	-23.2%	0.0%	-1.5%	i	-14.4
COc1cc2c(OC)cccc2cc1C(=O)O	15.8µM*	-1.8%	14.9%	1.7%	i	-4.6
SMILES	ClpP mod	gsp antag	gsp ag	RXFP1 ag	pAkt inh	RXFP1 antagonist
CCn1cc(C(=O)NCc2ccco2)c(=O)c2cc(F)c(N3CCN(C(=O)c4ccco4)CC3)cc21	28.2µM*	?	-23.9%	1.5%	i	-0.5
CCCCNC(=O)[C@@H]1CC=C[C@@H]2CCN(Cc3ccc(OC)c(OC)c3)C(=O)[C@@H]21	1.8%	.	.	.	.	.
CN1OC[C@@H]2CN(S(=O)(=O)c3cccc(C(F)(F)F)c3)[C@H](c3ccc(-c4cccnc4)cc3)C[C@@H]21	-2.4%	.	-36.1%	.	i	12.7
c1ccc(Sc2cccc3ccccc23)c(CNC2=NCCN2)c1	3.16µM*	9.9%	1.2%	-0.7%	i	-18.2
CCOc1cc(CNCc2ccccc2)ccc1OCc1ccc(Cl)cc1	.	5.6%	-54.1%	-3.1%	i	-95.9*
CC1(C)Cc2c(C#N)c(NCCO)nc(-c3ccco3)c2CO1	.	-7.2%	3.1%[15.4 µM]	9.2%	i	-14.2
CCn1c(/C=C/c2ccc(O)cc2)nc2ccccc2c1=O	-1.9%	-20.0%	7.2%[15.4 µM]	-1.4%	i	-70.7*
C(=C\c1ccnc2ccccc12)/c1ccc(N2CCNCC2)cc1	-0.2%	.	.	.	.	.
CC(=O)Oc1cccc(C(=O)Nc2ccc3c(c2)C(=O)N(CC2CCCO2)C3=O)c1 (configuration not stated)	31.6µM*	-0.8%	1.2%	-0.8%	i	0.1
Cc1ccc(SCC(=O)Nc2cc([N+](=O)[O-])ccc2O)cc1	.	50.1µM*	-28.2%[15.4 µM]	-0.6%	i	-25.0
COc1ccc(OC)c(NC(=O)Cn2cnc3c(cnn3-c3ccccc3)c2=O)c1	-0.8%	-6.9%	8.8%	0.5%	i	.
Clc1cccc(C(c2ccc3nc[nH]c3c2)n2ccnc2)c1 (configuration not stated)	.	.	.	.	.	-15.2
COc1ccc(CCN2C(=O)COc3ccccc3C2C(=O)Nc2ccc3c(c2)OCCO3)cc1OC (configuration not stated)	-1.1%	.	.	.	i	.
CC(=O)c1cccc(NC(=O)COc2ccccc2C(=O)Nc2ccccc2)c1	-4.0%	.	.	.	.	.
COc1ccc(-c2sc3cc(OC)ccc3c2-c2ccc(OCCN3CCCCC3)cc2)cc1	4.8%	.	.	.	i	.
Cc1cccn2c(=O)c3cc(C#N)c(=N)n(CCN4CCOCC4)c3nc12	15.8µM*	8.2%	-10.7%	2.6%	i	6.9
CN(CC(=O)Nc1ccccc1Cl)C(=O)COC(=O)Cc1c(F)cccc1Cl	2.8%	6.8%	10.2%	12.6µM*	i	-6.8
COc1ccc(C(=O)Nc2ccc3nc(SCC(=O)N4CCCC4)sc3c2)cc1	100.9%	.	.	4.6%	.	-21.3
CC(C)[C@H](NC(=O)OC(C)(C)C)c1nnc(SCC(=O)Nc2ccc(Br)cc2)o1	-0.5%	35.5µM*	4.7%	2.3%	i	7.4
CCOC(=O)C(=O)Nc1sc(C(=O)N2CCOCC2)c(C)c1C#N	.	5.1%	-19.4%[15.4 µM]	-1.0%	i	-30.6
Cc1ccc(C(O)c2ncc(-c3cccc4ccccc34)[nH]2)c(C)c1 (configuration not stated)	5.0%	.	.	.	i	.
N#Cc1c(-c2ccc(F)cc2)cc(-c2cccnc2)nc1N	?	5.2%	-31.1%	19.2%	i	-11.0
